In PubChem BioAssay (NCATS):
Calls of active or inactive are those of the source. The call rests on the fitted dose curve; in most records, active means well fitted curve in the direction sought with a large enough effect; inconclusive means small, poorly fitted or top-dose-only effect, or another doubt; inactive means no such curve, though single readings can be large or run the other way.

These compounds were tested against Guanine nucleotide-binding protein G(i) subunit alpha-1 (Homo sapiens) (UniProt P63096) (assay: qHTS Assay for Inhibitors of RGS12 GoLoco Motif Activity (Green Fluorophore) (AID 879;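 further: negative values mean loss of peptide binding seen as reduced polarization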)). Conditions: Galphai1/FITC-RGS12 GoLoco peptide, fluorescence polarization; series mostly up to 57.1 µM.
Description: Assay Overview: NIH Molecular Libraries Screening Centers Network [MLSCN] NIH Chemical Genomics Center [NCGC] MLSCN Grant: NS053754-01 Assay Provider: Siderovski, David P, University of North Carolina at Chapel Hill G-protein-coupled receptors (GPCRs) are major targets for drug discovery. The regulator of G-protein signaling (RGS)-protein family has important roles in GPCR signal transduction. RGS proteins contain a conserved RGS-box, which is often accompanied by other signaling regulatory elements. RGS proteins accelerate the deactivation of G proteins to reduce GPCR signaling; however, some also have an effector function and transmit signals. Combining GPCR agonists with RGS inhibitors should potentiate responses, and could markedly increase the agonist's regional specificity. The diversity of RGS proteins with highly localized and dynamically regulated distributions in brain makes them attractive targets for pharmacotherapy of central nervous system disorders. […] A complex of Gai1 and fluorescently labeled G-alpha-binding peptide (the "GoLoco motif") derived from RGS12 is incubated with library members. Inhibitors of the binding are detected by a decrease in the fluorescence polarization (FP) of the fluorophore. Protein was supplied by Prof. David Siderovski, University of North Carolina at Chapel Hill.
Assay Protocol: Reagents/Controls: Assay Buffer: 10 mM Tris-HCl, 150 mM NaCl, 0.1 mM GDP (prepared fresh), and 0.05% NP40 at pH 7.5. […] 10 nM FITC labeled peptide/50 nM protein in columns 1, 2, 5 - 48. Titration of unlabeled peptide control ([H][…][NH2], custom synthesized and HPLC-purified by Tufts University Core Facility) from 10 mM, then 1:2 dilution, 16-point in duplicate, pin-transferred to column 2, rows 1 to 32. Column 1 is neutral. FITC-labeled RGS12-GoLoco peptide was custom-synthesized and HPLC-purified by Michael Berne of Tufts University Assay Steps. Four uL of reagents were dispensed to 1536-well Greiner black solid-bottom plates. Compounds and controls (23 nL) were transferred via Kalypsys PinTool. The plates were incubated for 10 min at room temperature, and then read on ViewLux (Perkin-Elmer) High-throughput CCD imager using FITC polarization filter sets for the fluorescein-labeled decapeptide probe.During dispense, reagent bottles were kept submerged into 4 deg C water bath and all liquid lines were covered with aluminum foil to minimize probe and protein degradation. All screening operations were performed on a Kalypsys robotic system (Kalypsys, Inc., San Diego, CA) containing one RX-130 and two RX-90 anthropomorphic robotic arms.

Sequence of Guanine nucleotide-binding protein G(i) subunit alpha-1 (Homo sapiens) (P63096 whole entry, looked up): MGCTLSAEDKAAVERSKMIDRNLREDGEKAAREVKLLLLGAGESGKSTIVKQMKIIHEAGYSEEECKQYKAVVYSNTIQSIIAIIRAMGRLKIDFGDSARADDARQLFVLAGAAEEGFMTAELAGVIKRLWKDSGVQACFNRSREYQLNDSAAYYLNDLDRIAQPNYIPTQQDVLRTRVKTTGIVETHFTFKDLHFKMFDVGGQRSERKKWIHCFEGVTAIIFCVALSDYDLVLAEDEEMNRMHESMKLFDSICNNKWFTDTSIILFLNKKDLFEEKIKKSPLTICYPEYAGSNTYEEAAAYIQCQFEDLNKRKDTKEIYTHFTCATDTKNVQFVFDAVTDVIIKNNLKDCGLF

outcome, inactive:
CC1=C(C(=O)O)N2C(=O)[C@@H](NC(=O)[C@@H](N)C3=CCC=CC3)[C@@H]2SC1
CN1CC[C@@]2(CCN3CCc4c(oc5ccccc45)[C@@H]3C2)N(C)C1=O
OC[C@@H]1NC[C@@H](O)[C@H]1O
C=C/C(C)=C/[C@]1(C)SC(=O)C(C)=C1O
C[C@@]12C(=O)OC(=O)[C@@]1(C)[C@H]1CC[C@@H]2O1
COC(=O)[C@](C)(N)Cc1ccc(O)cc1
CN1CCc2c(cc(O)c(O)c2Cl)[C@H](c2cccc(Cl)c2)C1
N[C@H](CCC(=O)NCS(=O)(=O)O)C(=O)O
OC[C@@H]1O[C@@H](n2cnc3c(NC4CCCC4)ncnc32)[C@@H](O)[C@H]1O
COc1cc([C@H](O)CO)ccc1O
CN1[C@@H]2CC[C@H]1CC(NC(=O)c1nn(C)c3ccccc13)C2 (stereo not given in full)
CC[C@@H](CO)Nc1nc(NCc2ccccc2)c2ncn(C(C)C)c2n1
OC[C@@H]1O[C@@H](n2cnc3c(N[C@@H]4C[C@@H]5CC[C@H]4C5)ncnc32)[C@@H](O)[C@H]1O
C=CCN1CCc2c(cc(O)c(O)c2Cl)[C@H](c2ccccc2)C1
CC(C)C[C@H](NC(=O)[C@@H](O)[C@@H](N)Cc1ccccc1)C(=O)O
CCCCCCCCCCCCCCCC(=O)NC[C@@H](COP(=O)([O-])OCC[N+](C)(C)C)OCC
CSc1nc(N)c2ncn([C@@H]3O[C@@H](COP(=O)(O)OP(=O)(O)OP(=O)(O)O)[C@@H](O)[C@H]3O)c2n1
C=C(C)[C@@H]1CC=C(C(=O)O)CC1
CNC(=O)[C@@H]1O[C@@H](n2cnc3c(N)ncnc32)[C@@H](O)[C@H]1O
C[C@@H](CN1CCC(Cc2ccccc2)CC1)[C@H](O)c1ccc(O)cc1
Cc1ccccc1N1CCN(S(=O)(=O)C[C@@]23CC[C@H](C[C@H]2NC(=O)[C@@H](N)CCS(C)(=O)=O)C3(C)C)CC1
Nc1ncnc2c1ncn2[C@@H]1O[C@@H](C(=O)NC2CC2)[C@H](O)[C@@H]1O
CCCC[S@@](=N)(=O)CC[C@@H](N)C(=O)O
Nc1c2c(nc3ccccc13)CCC[C@H]2O
CN(C)C(=O)/N=N\C(=O)N(C)C
COc1cc([C@H](O)C(=O)O)ccc1O
N[C@@H]1C=CC=C(C(=O)O)C1
CSc1nc(N)c2ncn([C@@H]3O[C@@H](COP(=O)(O)OP(=O)(O)O)[C@@H](O)[C@H]3O)c2n1
CC(C)[C@H]1C(=O)C(C(N)=O)=C(O)[C@]2(O)C(=O)C3=C(O)c4c(O)ccc(N(C)C)c4C[C@H]3C[C@@H]12
Nc1nc(Nc2ccccc2)nc2c1ncn2[C@@H]1O[C@@H](CO)[C@H](O)[C@@H]1O
Oc1ccc([C@@H]2CNCCc3c2cc(O)c(O)c3Cl)cc1
O=c1ccn([C@@H]2O[C@@H](COP(=O)(O)OP(=O)(O)O)[C@H](O)[C@@H]2O)c(=O)[nH]1
Nc1ncnc2c1ncn2[C@@H]1CCCO1
Cc1nnc(SCC2=C(C(=O)O)N3C(=O)[C@@H](NC(=O)Cn4cnnn4)[C@@H]3SC2)s1
N.N.N.N.N.N.N.N.N.N.N.N.N.N.O.O.[Ru].[Ru].[Ru]
CC1(C)CCC(NC(=O)[C@H](N)CCC(=O)O)CC1
CCCC[C@]1(C2CCCC2)Cc2cc(OCC(=O)O)c(Cl)c(Cl)c2C1=O
O=C1OC(=O)[C@@H]2[C@@H]1[C@@H]1CC[C@H]2O1
C[C@H](N)C(=O)OC(C)(C)Cc1ccc(Cl)cc1
C[C@@H](COc1ccc(/C=C\c2ccccc2)cc1)[N+](C)(C)C
